Measured values: PubChem BioAssay (NCATS)
Values without a mark were called inactive. Inconclusive results are not listed. The source made the active and inactive calls. Unless noted, the call rests on the fitted dose curve; in most records, active means well fitted curve in the direction sought with a large enough effect; inconclusive means small, poorly fitted or top-dose-only effect, or another doubt; inactive means no such curve, though single readings can be large; an effect the other way counts as inactive or inconclusive.

Experiments:
[1] = biological target: Lysosomal acid glucosylceramidase (Homo sapiens) (UniProt P04062); experiment: Glucocerebrosidase-p2 (AID 348; in the data active means potency below about 10 µM; further: potency means the concentration at half of the fitted maximal effect); conditions: purified GBA, blue fluorogenic substrate, 40 min
Sequence of Lysosomal acid glucosylceramidase (Homo sapiens) (P04062 whole entry, looked up): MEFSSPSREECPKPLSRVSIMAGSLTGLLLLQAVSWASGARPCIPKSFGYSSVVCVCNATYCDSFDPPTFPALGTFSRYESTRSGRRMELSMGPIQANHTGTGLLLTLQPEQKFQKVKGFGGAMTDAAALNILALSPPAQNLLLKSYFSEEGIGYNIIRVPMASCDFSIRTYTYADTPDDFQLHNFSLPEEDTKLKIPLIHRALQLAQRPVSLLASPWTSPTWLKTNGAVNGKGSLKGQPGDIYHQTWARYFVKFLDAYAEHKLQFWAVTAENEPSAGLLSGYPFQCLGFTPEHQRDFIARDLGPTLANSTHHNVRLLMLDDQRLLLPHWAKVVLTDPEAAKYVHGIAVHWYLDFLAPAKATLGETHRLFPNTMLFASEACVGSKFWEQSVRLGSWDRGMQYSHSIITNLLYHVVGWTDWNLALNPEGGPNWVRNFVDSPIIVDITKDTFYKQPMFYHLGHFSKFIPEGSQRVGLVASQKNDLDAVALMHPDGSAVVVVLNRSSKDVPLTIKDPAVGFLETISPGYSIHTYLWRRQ
In short: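 Compounds titrated from 0.6 nM upwards against 0.2 nM enzyme in pH 5.9 citric acid/KH2PO4, taurocholate, tween-20; blue fluorogenic substrate 80 uM, 40 min room temperature, stopped and read Ex 365/Em 440 for AC50.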

[2] = biological target: Cytochrome P450 1A2 (Homo sapiens) (UniProt P05177); experiment: p450-cyp1a2 (AID 410; calls by dose curve; further: potency means the concentration at half of the fitted maximal effect); conditions: recombinant CYP1A2, luciferin-ME demethylation, luminescence; series mostly up to 57 µM
Sequence of Cytochrome P450 1A2 (Homo sapiens) (P05177 whole entry, looked up): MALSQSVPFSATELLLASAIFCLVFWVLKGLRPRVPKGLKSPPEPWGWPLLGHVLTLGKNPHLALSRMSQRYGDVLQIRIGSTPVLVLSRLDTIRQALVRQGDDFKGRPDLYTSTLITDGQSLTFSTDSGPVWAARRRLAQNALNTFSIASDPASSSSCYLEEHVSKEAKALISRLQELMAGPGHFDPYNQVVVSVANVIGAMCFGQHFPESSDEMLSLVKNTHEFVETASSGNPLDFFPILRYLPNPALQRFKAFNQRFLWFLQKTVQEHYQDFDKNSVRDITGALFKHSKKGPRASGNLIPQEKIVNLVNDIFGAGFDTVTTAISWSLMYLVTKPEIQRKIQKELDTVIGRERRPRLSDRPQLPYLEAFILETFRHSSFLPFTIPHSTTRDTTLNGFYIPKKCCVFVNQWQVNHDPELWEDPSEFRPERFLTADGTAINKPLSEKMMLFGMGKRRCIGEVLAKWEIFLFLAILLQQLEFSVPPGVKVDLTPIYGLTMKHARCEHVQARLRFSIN
In short: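 20nM CYP1A2 with 100uM Luciferin-ME (at Km) in 100mM KPO4; compound preincubated 10 min, NADPH regeneration added, 60 min at room temperature. Luciferin quantified by luminescence after detection reagent; normalized to 57 uM furafylline.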

[3] = NFAT Signaling Pathway (AID 444; active means well fitted curve in either direction with a large enough effect, not every such curve was filed as active;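 further: carbachol stimulus at about its EC50 of 1 µM final; on the % scale 0 is the no-effect control and ±100 the full control effect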); conditions: Jurkat NFAT-bla M1, carbachol, beta-lactamase ratio, 5 h; at 7.69 µM (top of the series) unless noted
In short: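 Jurkat cells carrying an NFAT-driven β-lactamase reporter and co-transfected muscarinic M1 receptor were treated with compound plus carbachol (1 uM final, an EC50 level) for 5 h at 37 °C. CCF4 loading followed for 1 h at RT; 460/530 nm ratio gave %activity.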

[4] = Stat Signaling Pathway (AID 446; active means well fitted curve in either direction with a large enough effect, not every such curve was filed as active;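 further: ME-180 cervical cancer cells given 40 pM IL-6 alongside compound; SIE-controlled beta-lactamase reporter measured as 460/530 nm FRET emission ratio; on the % scale 0 is the no-effect control and ±100 the full control effect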); conditions: ME-180 SIE beta-lactamase reporter, IL-6 stimulated, 5 h; at 7.69 µM (top of the series) unless noted
In short: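 Reporter line: ME-180 cervical carcinoma, SIE-beta-lactamase. Treatment: compound with 40 pM IL-6, 5 hrs, 37 C, in low-serum OPTI-MEM with 10 mM HEPES pH 7.3. Detection: 460/530 nm fluorescence.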

[5] = biological target: Glucocorticoid receptor (Homo sapiens) (UniProt P04150); experiment: GR-GFP Redistribution (AID 450;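 active means compounds whose dose series gives a full or clear partial fitted curve of increased nuclear translocation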; further: potency means the concentration at half of the fitted maximal effect); conditions: U2OS GR-GFP nuclear translocation, laser cytometry, 2 h
Sequence of Glucocorticoid receptor (Homo sapiens) (P04150 whole entry, looked up, the tested form may be a part): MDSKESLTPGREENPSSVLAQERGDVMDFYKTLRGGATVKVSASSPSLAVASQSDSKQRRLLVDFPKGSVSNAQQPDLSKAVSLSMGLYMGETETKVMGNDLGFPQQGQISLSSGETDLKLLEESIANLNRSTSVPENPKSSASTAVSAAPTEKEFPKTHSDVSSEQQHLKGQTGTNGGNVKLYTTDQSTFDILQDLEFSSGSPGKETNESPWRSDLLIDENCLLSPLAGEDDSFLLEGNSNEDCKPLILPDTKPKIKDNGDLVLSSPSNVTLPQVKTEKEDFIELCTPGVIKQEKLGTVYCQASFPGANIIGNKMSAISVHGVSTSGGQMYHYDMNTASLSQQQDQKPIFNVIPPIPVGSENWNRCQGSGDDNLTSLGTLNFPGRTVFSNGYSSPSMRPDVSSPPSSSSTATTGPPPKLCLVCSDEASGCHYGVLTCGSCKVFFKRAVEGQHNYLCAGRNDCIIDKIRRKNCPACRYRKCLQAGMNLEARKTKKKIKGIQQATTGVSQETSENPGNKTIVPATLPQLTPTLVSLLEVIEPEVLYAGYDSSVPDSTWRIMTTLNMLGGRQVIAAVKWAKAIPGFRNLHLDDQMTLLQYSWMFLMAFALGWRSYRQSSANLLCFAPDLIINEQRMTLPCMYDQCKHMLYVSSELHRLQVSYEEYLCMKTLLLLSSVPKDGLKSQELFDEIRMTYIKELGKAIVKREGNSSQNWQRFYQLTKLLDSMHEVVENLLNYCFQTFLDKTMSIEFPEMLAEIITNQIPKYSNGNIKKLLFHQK

[6] = biological target: Glucocorticoid receptor (Homo sapiens) (UniProt P04150); experiment: GR-EFC Redistribution (AID 451; calls by dose curve; further: potency means the concentration at half of the fitted maximal effect); conditions: CHO-K1 GR-EFC translocation, beta-gal luminescence, 2 h
In short: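 CHO-K1 cells stably expressing nuclear-localized β-gal enzyme acceptor and GR fused C-terminally to the enzyme donor fragment; ligand-driven nuclear translocation restores β-gal by complementation. Compounds titrated up to 46 uM final, 2 h at 37 °C; luminescence read.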

[7] = biological target: Mitogen-activated protein kinase 10 (Mus musculus) (UniProt Q61831); experiment: JNK3 AlphaScreen Assay (AID 530; active means well fitted curve in either direction with a large enough effect, not every such curve was filed as active;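 further: kinase came from lysate of stimulated human HepG2 cells; signal reports phosphorylation of biotinylated GST-cJun 1-79 at Ser73 with 10 µM ATP; on the % scale 0 is the no-effect control and ±100 the full control effect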); conditions: JNK3 lysate, c-Jun phosphorylation; series mostly up to 57.1 µM
In short: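 Inhibitors reduce antibody binding to phosphorylated biotin-cJun, lowering AlphaScreen luminescence. Lysates from HepG2 cells pre-activated by IL-1beta plus TNF-alpha supplied JNK3; compounds were titrated.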

[8] = biological target: 3',5'-cyclic-AMP phosphodiesterase 4B (Homo sapiens) (UniProt Q07343); experiment: qHTS Assay for Inhibitors of PDE-IV (AID 607; active means well fitted activation curve with a large enough effect in the main read-out, with a control signal flat, not every such curve was filed as active; further: % of control where 0% means no effect); conditions: HEK293 ACTOne CNG channel cells, membrane potential fluorescence; series mostly up to 22.9 µM
Sequence of 3',5'-cyclic-AMP phosphodiesterase 4B (Homo sapiens) (Q07343 whole entry, looked up): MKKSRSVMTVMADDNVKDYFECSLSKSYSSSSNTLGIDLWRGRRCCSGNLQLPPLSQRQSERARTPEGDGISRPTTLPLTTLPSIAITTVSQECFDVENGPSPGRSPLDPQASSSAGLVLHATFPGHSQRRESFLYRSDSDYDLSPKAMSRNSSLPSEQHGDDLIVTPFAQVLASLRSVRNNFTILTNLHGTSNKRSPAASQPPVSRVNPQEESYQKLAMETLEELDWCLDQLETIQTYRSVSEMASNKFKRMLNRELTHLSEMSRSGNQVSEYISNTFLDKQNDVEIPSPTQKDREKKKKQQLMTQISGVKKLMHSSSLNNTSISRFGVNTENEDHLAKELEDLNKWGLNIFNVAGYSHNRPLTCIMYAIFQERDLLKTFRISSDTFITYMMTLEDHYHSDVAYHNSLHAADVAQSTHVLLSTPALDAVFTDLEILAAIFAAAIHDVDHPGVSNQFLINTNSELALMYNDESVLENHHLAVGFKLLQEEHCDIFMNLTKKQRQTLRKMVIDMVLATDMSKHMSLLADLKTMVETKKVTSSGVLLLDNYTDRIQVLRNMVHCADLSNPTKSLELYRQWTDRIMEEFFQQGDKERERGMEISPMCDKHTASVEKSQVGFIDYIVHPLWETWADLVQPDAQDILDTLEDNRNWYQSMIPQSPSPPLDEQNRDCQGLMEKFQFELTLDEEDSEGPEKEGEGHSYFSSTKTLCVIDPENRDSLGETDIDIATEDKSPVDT
In short: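 Cell-based read-out of cAMP via a modified cyclic nucleotide-gated channel and membrane potential dye (535/590 nm) in HEK293 cells expressing PDE4 endogenously. Compounds tested up to 22.9 uM final; 100 uM RO 20-1724 reference.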

[9] = biological target: Cytochrome P450 3A4 (Homo sapiens) (UniProt P08684); experiment: qHTS Assay for Activators of Cytochrome P450 3A4 (AID 885); conditions: recombinant CYP3A4, Luciferin-PPXE luminescence, 60 min; series mostly up to 57.1 µM; further: nearly all actives have a fitted effect of over 65% in size
Sequence of Cytochrome P450 3A4 (Homo sapiens) (P08684 whole entry, looked up): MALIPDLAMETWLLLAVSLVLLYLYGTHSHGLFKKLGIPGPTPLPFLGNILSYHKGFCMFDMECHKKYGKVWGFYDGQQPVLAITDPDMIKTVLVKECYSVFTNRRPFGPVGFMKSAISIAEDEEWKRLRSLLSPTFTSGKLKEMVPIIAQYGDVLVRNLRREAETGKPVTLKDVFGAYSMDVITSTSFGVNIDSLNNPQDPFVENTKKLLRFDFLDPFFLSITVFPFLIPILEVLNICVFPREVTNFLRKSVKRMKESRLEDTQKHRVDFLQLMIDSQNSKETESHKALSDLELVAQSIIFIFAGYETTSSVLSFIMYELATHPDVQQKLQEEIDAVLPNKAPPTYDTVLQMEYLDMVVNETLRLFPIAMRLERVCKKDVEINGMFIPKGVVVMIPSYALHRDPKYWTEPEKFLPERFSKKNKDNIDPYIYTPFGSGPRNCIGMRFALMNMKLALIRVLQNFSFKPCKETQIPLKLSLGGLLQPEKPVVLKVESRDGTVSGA
In short: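 Signal was normalized against complete inhibition by 57 uM ketoconazole. The reaction used 20nM CYP3A4 with 25uM Luciferin-PPXE, 10-min compound preincubation and a 60-min NADPH-supported step at RT.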

[10] = biological target: Dual specificity protein kinase CLK4 (Homo sapiens) (UniProt Q9HAZ1); experiment: qHTS Assay for Inhibitors of CDC-like Kinase 4 (Kinase-Glo Assay) (AID 1770); conditions: recombinant Clk4, Kinase-Glo ATP depletion luminescence; series mostly up to 66.7 µM; further: nearly all actives have a fitted effect of over 65% in size; further: potency means the concentration at half of the fitted maximal effect
Sequence of Dual specificity protein kinase CLK4 (Homo sapiens) (Q9HAZ1 whole entry, looked up): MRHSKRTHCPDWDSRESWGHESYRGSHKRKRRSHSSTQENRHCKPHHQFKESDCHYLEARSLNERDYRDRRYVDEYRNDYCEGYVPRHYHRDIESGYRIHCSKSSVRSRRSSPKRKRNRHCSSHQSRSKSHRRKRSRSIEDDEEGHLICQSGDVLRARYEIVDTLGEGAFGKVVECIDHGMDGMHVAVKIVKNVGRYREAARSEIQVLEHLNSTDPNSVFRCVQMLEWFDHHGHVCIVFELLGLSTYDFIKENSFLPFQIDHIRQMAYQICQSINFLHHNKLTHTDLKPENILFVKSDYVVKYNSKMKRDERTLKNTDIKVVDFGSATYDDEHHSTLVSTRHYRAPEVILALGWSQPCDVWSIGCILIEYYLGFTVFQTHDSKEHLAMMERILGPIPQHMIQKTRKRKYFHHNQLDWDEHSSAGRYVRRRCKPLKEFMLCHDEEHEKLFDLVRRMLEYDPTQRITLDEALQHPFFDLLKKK
In short: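 Clk4 25 nM, RS peptide 100 uM, ATP 1 uM, pH 7.5 Tris, 10 mM MgCl2, 2.5 mM DTT; 4.5 h RT; ATP depletion read by Kinase-Glo luminescence.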

[11] = biological target: Dual specificity protein kinase CLK4 (Homo sapiens) (UniProt Q9HAZ1); experiment: qHTS Assay for Inhibitors of CDC-like Kinase 4 (ADP-Glo Assay) (AID 1771); conditions: recombinant CLK4, ADP-Glo luminescence; series mostly up to 80 µM; further: nearly all actives have a fitted effect of over 70% in size; further: potency means the concentration at half of the fitted maximal effect
In short: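 25 nM Clk4 with 100 uM RS repeat peptide and 1 uM ATP (final) in buffer with 2 mM MgCl2, 0.5 mM EGTA, 2.5 mM DTT, 0.01% Triton X-100; 1 h at room temperature; ADP-Glo luminescence for ADP formed.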

[12] = biological target: Dual specificity protein kinase CLK4 (Homo sapiens) (UniProt Q9HAZ1); experiment: qHTS Assay for Inhibitors of CDC-like Kinase 4 (ADP-FP Assay) (AID 1795); conditions: Transcreener ADP fluorescence polarization; series mostly up to 50 µM; further: nearly all actives have a fitted effect of over 60% in size; further: potency means the concentration at half of the fitted maximal effect
In short: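 Kinase activity was followed as ADP output, converted from fluorescence polarization with a calibration curve. Reactions ran one hour at low ATP (1 uM) with RS peptide substrate.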

[13] = biological target: Ubiquitin carboxyl-terminal hydrolase 1 (Homo sapiens) (UniProt O94782); experiment: Inhibitors of USP1/UAF1: Pilot qHTS (AID 504865); conditions: purified USP1/UAF1, Ub-rhodamine cleavage fluorescence; series mostly up to 54.9 µM;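 further: rhodamine fluorescence freed from ubiquitin-rhodamine substrate followed over time; top concentration of the series differs between compounds; on the % scale 0 is the no-effect control and ±100 the full control effect; nearly all actives have a fitted effect of over 35% in size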
Sequence of Ubiquitin carboxyl-terminal hydrolase 1 (Homo sapiens) (O94782 whole entry, looked up): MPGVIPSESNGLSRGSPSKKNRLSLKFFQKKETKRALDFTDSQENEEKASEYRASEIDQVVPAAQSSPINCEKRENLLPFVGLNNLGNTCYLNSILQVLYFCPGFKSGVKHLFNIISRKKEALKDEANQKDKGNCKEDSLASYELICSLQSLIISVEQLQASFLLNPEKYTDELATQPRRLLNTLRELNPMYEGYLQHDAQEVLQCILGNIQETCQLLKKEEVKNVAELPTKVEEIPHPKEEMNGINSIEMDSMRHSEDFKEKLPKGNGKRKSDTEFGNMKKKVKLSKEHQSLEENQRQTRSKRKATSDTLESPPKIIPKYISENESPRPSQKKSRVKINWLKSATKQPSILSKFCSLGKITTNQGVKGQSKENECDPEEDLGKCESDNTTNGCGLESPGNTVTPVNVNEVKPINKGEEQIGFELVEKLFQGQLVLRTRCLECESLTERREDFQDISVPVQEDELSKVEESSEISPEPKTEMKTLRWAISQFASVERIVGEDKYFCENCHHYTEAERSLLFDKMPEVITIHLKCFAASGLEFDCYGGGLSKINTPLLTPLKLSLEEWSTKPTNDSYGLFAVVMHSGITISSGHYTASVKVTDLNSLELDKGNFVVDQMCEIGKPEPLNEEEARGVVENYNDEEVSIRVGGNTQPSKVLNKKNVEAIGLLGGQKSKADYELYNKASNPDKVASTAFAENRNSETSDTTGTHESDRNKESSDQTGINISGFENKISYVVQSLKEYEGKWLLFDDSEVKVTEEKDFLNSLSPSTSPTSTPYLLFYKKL
In short: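 Enzyme-free wells gave the negative control, while test wells held 1nM USP1/UAF1 preincubated with compound for 15 min at room temperature. Ub-Rho at 150nM final started the reaction, and fluorescence at 480/540 nm was recorded kinetically.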

[14] = Primary qHTS for small molecule stabilizers of the endoplasmic reticulum resident proteome: Secreted ER Calcium Modulated Protein (SERCaMP) assay (AID 1508630); conditions: SH-SY5Y GLuc-SERCaMP (Gaussia luciferase released on ER calcium loss) secretion, thapsigargin, luminescence; series mostly up to 38.4 µM; further: on the % scale 0 is the no-effect control and ±100 the full control effect
In short: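 GLuc-SERCaMP-expressing SH-SY5Y cells, pretreated 16 h with compound, are challenged with thapsigargin to empty ER calcium stores; after 4 h, coelenterazine is added directly to the medium and luminescence is imaged.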

[15] = biological target: Cytochrome P450 3A4 (Homo sapiens) (UniProt P08684); experiment: qHTS Assay for Inhibitors and Substrates of Cytochrome P450 3A4 (AID 884); conditions: recombinant CYP3A4, Luciferin-PPXE luminescence; series mostly up to 57.1 µM; further: potency means the concentration at half of the fitted maximal effect; nearly all actives have a fitted effect of over 50% in size
In short: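 20 nM human CYP3A4 with 25 uM Luciferin-PPXE (at KM) in 200 mM KPO4, preincubated 10 min with compound; NADPH regeneration started a 60 min RT reaction. Luciferin detected by luminescence, normalized to 57 uM ketoconazole as full inhibition.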

[16] = biological target: Cytochrome P450 2D6 (Homo sapiens) (UniProt P10635); experiment: qHTS Assay for Inhibitors and Substrates of Cytochrome P450 2D6 (AID 891); conditions: recombinant CYP2D6, luciferin-ME EGE luminescence; series mostly up to 57.1 µM; further: potency means the concentration at half of the fitted maximal effect; nearly all actives have a fitted effect of over 60% in size
In short: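 Human CYP2D6 (5 nM) with 30 uM Luciferin-ME EGE (at Km) in 100 mM KPO4, compound preincubated 10 min, then NADPH regeneration system for 60 min at room temperature. Luciferin read by luminescence; normalized to 1.43 uM quinidine.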

[17] = biological target: Cytochrome P450 2C19 (Homo sapiens) (UniProt P33261); experiment: qHTS Assay for Inhibitors and Substrates of Cytochrome P450 2C19 (AID 899); conditions: recombinant CYP2C19, luciferin-H EGE luminescence; series mostly up to 57.1 µM; further: potency means the concentration at half of the fitted maximal effect; nearly all actives have a fitted effect of over 60% in size
Sequence of Cytochrome P450 2C19 (Homo sapiens) (P33261 whole entry, looked up): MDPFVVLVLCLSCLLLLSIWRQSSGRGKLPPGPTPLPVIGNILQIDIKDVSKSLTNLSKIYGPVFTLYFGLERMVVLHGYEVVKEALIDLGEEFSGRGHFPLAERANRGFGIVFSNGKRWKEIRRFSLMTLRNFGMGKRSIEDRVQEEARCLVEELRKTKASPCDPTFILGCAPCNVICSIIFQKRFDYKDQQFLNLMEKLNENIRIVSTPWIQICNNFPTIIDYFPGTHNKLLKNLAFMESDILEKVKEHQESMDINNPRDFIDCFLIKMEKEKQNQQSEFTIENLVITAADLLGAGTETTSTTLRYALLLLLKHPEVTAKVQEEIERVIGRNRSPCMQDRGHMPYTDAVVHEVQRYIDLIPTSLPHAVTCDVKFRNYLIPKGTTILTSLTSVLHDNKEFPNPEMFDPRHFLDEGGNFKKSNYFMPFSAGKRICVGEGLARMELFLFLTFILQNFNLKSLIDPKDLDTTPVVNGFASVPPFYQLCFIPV
In short: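 In 50mM KPO4, the reaction held 5nM enzyme and KM-level (10uM) Luciferin-H EGE; it ran 60 min at 37C after NADPH regeneration and a 10 min compound preincubation. Luminescence values were scaled to 57uM ketoconazole as complete inhibition.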

[18] = qHTS Assay for Identification of Small Molecule Agonists for Hypoxia Response Element Signaling Pathway (AID 914; active means well fitted activation curve with a large enough effect in the signal ratio, with a control signal flat, not every such curve was filed as active; the % refers to the signal ratio; further: % of control where 0% means no effect); conditions: ME-180 (cervical carcinoma) HRE-bla reporter, beta-lactamase ratio, CoCl2, 17 h; activation: stronger effect = higher value
In short: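 HRE-bla ME-180 cells with beta-lactamase reporter under hypoxia response element, compounds with EC50 CoCl2 for 17 hours at 37 C. CCF4 substrate, 460nm/530nm emission ratio gave %Activity; AC50 from titration series.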

| Compound | Potency [1] | Potency [2] | activity change, negative = inhibition [3] | activity, negative = inhibition [4] | Potency [5] | Potency [6] | Potency [7] | Potency [8] | Potency [9] | Potency [10] | Potency [11] | Potency [12] | Potency [13] | outcome [14] | Potency [15] | Potency [16] | Potency [17] | activation [18] |
| --- | --- | --- | --- | --- | --- | --- | --- | --- | --- | --- | --- | --- | --- | --- | --- | --- | --- | --- |
| CN(C)C(=O)c1ccc(-c2cncnc2Nc2ccccc2)cc1 | > 11.4 µM | 31600 nM (active) | 1.8% | -6.42% | > 46 µM | > 46 µM | inactive | inactive | inactive | inactive | inactive | inactive | inactive | inactive |  |  |  |  |
| COc1cccc(Cn2c(=O)cnc3cnc(OCc4ccccc4)nc32)c1 | > 11.4 µM | 12600 nM (active) | -4.5% | -13.2% | > 9.22 µM | > 46 µM | inactive |  | inactive | inactive | inactive | inactive | inactive | inactive |  |  |  |  |
| COc1ccccc1CNc1ncnc2ccc(-c3ccc4c(c3)OCO4)cc12 | > 11.4 µM | 794 nM (active) | -26.5% | -7.21% | > 46 µM | > 46 µM | inactive |  | inactive | 0.0794 µM (active) | 0.158 µM (active) | 25.1 nM (active) | inactive | inactive | 1.26 µM (active) | 794 nM (active) | 3.16 µM (active) |  |
| c1ccc(CNc2nc(-c3ccc4c(c3)OCO4)nc3ccccc23)cc1 | > 11.4 µM | 501 nM (active) | -23.9% | -13% | > 46 µM | > 46 µM | inactive |  | inactive | inactive | inactive | inactive | inactive | inactive |  |  |  |  |
| CN(C)c1ccc(-c2cncnc2Nc2ccc(F)cc2)cc1 | > 11.4 µM | 501 nM (active) |  | -2.86% | > 46 µM | > 46 µM |  |  | inactive | 10 µM (active) | 10 µM (active) | inactive |  | inactive | 0.794 µM (active) |  | 0.794 µM (active) |  |
| COc1ccc(CNc2ccnc(-c3ccoc3)n2)c(OC)c1 | > 11.4 µM |  | 8.22% | 10.4% | > 46 µM | > 46 µM | inactive |  |  | inactive | inactive | inactive | inactive | inactive |  |  |  | 16.3% |
| CN(C)c1ncc2nc(-c3cccc(C#N)c3)c(=O)n(C)c2n1 | > 11.4 µM |  | 5.54% | -1.63% | > 9.22 µM | > 46 µM | inactive | inactive |  | inactive | inactive | inactive | inactive | inactive |  |  |  |  |
